{
  "source": "PubChem BioAssay AID624483",
  "about": "(NMMLSC, 2012)",
  "note": "About 11,000 (3.1%) of roughly 360,000 compounds were called active. Inconclusive results (about 2%) are left out. The sample as a whole holds a higher share of actives than the screen did. Values without a mark were called inactive. No stated cut-off is given here; in the data, active means fluorescence intensity above about 16000; inconclusive means no clear call, values can overlap the other calls; inactive means below that.",
  "data": [
    {"test": "counter-screen for toxin protease inhibitors: compound fluorescence, primary screen, artefact control for toxin protease inhibitor project, biochemical, multiplex microsphere, HTS (AID 624483)", "conditions": "compound autofluorescence counterscreen, microsphere flow cytometry; active compounds read high", "values": [
      {"smiles": "Cc1ccc(F)c(S(=O)(=O)NC(=O)C2(C)CCN2C(=O)c2ccco2)c1", "note": "(configuration not stated)", "fluorescence intensity": 3860},
      {"smiles": "COc1cc(NC(=O)c2ccc(CNc3c(N4CCCC4)c(=O)c3=O)cc2)cc(OC)c1OC", "fluorescence intensity": 4980},
      {"smiles": "Cc1ccc(S(=O)(=O)N2CC[C@H]3[C@@H](C2)C(=O)C[C@@H](c2ccccc2)N3S(=O)(=O)c2ccc(C)cc2)cc1", "fluorescence intensity": 6280},
      {"smiles": "CCCNC(=O)c1cc(C2CCCCN2S(=O)(=O)c2ccc(C#N)cc2)on1", "note": "(configuration not stated)", "fluorescence intensity": 3490},
      {"smiles": "CN(C)CCCOc1ccc(-c2ccc3nccn3c2)cn1", "fluorescence intensity": 3380},
      {"smiles": "Cc1cc(C)cc(OCc2nnc(SCC(=O)OC3CCCCC3)o2)c1", "fluorescence intensity": "19000 (active)"},
      {"smiles": "CC1CN(C(=O)c2ccc([N+](=O)[O-])s2)CC(C)O1", "note": "(configuration not stated)", "fluorescence intensity": 6540},
      {"smiles": "CCOc1ccc2sc(NS(=O)(=O)c3ccc(N)cc3)nc2c1", "fluorescence intensity": 3350},
      {"smiles": "O=C(Nc1ccc(-c2nnc(-c3ccccc3)o2)cc1)C1CCCO1", "note": "(configuration not stated)", "fluorescence intensity": "23500 (active)"},
      {"smiles": "CC(C)CN1CCC1(C)C(=O)Nc1ccc(OC(F)F)cc1", "note": "(configuration not stated)", "fluorescence intensity": 3880},
      {"smiles": "CCCS(=O)(=O)NC(=O)C1(C)CCCN(C(=O)c2ccnc(Cl)c2)C1", "note": "(configuration not stated)", "fluorescence intensity": 3780},
      {"smiles": "COc1ccccc1C1=CC(=O)CCC1", "fluorescence intensity": 3790},
      {"smiles": "CC1(C)C(C=C(Cl)Cl)C1C(=O)NC(O)C(=O)c1ccccc1", "note": "(configuration not stated)", "fluorescence intensity": 3770},
      {"smiles": "CC1(C)CC(=O)C2=C(C1)N=C1SCCC(=O)N1C2c1ccc(C(F)(F)F)cc1", "note": "(configuration not stated)", "fluorescence intensity": "22500 (active)"},
      {"smiles": "CCOC(=O)C1=C(CN2CCc3ccccc32)NC(=O)NC1c1cccc([N+](=O)[O-])c1", "note": "(configuration not stated)", "fluorescence intensity": 15000},
      {"smiles": "O=C(CC(NCCN1CCOCC1)C(=O)O)Nc1cccc(Cl)c1", "note": "(configuration not stated)", "fluorescence intensity": 3410},
      {"smiles": "CCN(CC)C(=O)C(=O)c1cn(CC(=O)NCc2ccc3c(c2)OCO3)c2ccccc12", "fluorescence intensity": 4830},
      {"smiles": "CS(=O)(=O)N(CC(=O)N1CCN(c2cccc(Cl)c2)CC1)c1ccccc1", "fluorescence intensity": 9910},
      {"smiles": "CC(C)(C)S(=O)N1Cc2cc(C(=O)NCCCN3CCOCC3)nc(-c3cccc(-c4cc5ccccc5o4)c3)c2[C@H]1CCO", "note": "(some centres not stated)", "fluorescence intensity": 4620},
      {"smiles": "CCCCCc1c(-c2ccc(OC)c(OC)c2)ncn1CCc1ccccc1OC", "fluorescence intensity": 6300},
      {"smiles": "O=C(NCCc1csc(-c2ccccc2)n1)c1ccccc1F", "fluorescence intensity": 3720},
      {"smiles": "CC(C)(C)SCCSC1=CC(=O)CC(c2ccccc2)C1", "note": "(configuration not stated)", "fluorescence intensity": 3630},
      {"smiles": "CC(C)(C)S(=O)(=O)N1Cc2cc(CO)cc(CCO)c2[C@H]1CCO", "fluorescence intensity": 3670},
      {"smiles": "CCOC(=O)C1CCN(c2ncnc3c2c(-c2ccccc2)cn3-c2ccc(C)cc2)CC1", "fluorescence intensity": 3930},
      {"smiles": "CCCCOC(=O)NCN1C(=O)C2C3C=CC(C3)C2C1=O", "note": "(configuration not stated)", "fluorescence intensity": 3370},
      {"smiles": "COc1ccc(C2=NOC3(CC(=O)N(c4ccc(Cl)cc4)C3=O)C2)c(OC)c1", "note": "(configuration not stated)", "fluorescence intensity": "20500 (active)"},
      {"smiles": "CCC(C)(C(=O)Nc1ccccc1C)N(C(=O)CNC(C)=O)c1ccc(C)cc1", "note": "(configuration not stated)", "fluorescence intensity": 2200},
      {"smiles": "O=C(Nc1cccc2cccnc12)c1ccc2sc([C@H]3C[C@H](O)[C@@H](CO)O3)nc2c1", "fluorescence intensity": 3070},
      {"smiles": "CCOC(=O)c1cnc(SCC(=O)NCc2ccco2)nc1N", "fluorescence intensity": 9800},
      {"smiles": "Cc1cc(C)c2nc3nc(C)cc(C)c3c(N)c2c1", "fluorescence intensity": 2140},
      {"smiles": "O=C(CSc1nc2ccccc2c(=O)n1Cc1ccc(F)cc1)NCC1CCCO1", "note": "(configuration not stated)", "fluorescence intensity": 6760},
      {"smiles": "C[C@H]1CN([C@@H](C)CO)C(=O)CCCn2cc(nn2)CO[C@@H]1CN(C)C(=O)Nc1ccccc1", "fluorescence intensity": 2950},
      {"smiles": "O=C(NCC(F)(F)F)Nc1nnc(C(F)(F)F)s1", "fluorescence intensity": 2520},
      {"smiles": "Cc1c(C#N)c2ncn(CC#N)c(=O)c2n1-c1ccccc1", "fluorescence intensity": 2670},
      {"smiles": "Cc1cc(C)cc(NC(=O)COC(=O)c2cc(C)oc2C)c1", "fluorescence intensity": 4090},
      {"smiles": "COC(=O)CN1C(=O)C2(C(C(=O)OC)=C(N)Oc3ccccc32)C2=C1CC(C)(C)CC2=O", "note": "(configuration not stated)", "fluorescence intensity": "23500 (active)"},
      {"smiles": "COc1cccc(C(NC(C)=O)c2nc(-c3cnc4ccccc4c3)cs2)c1", "note": "(configuration not stated)", "fluorescence intensity": 3770},
      {"smiles": "CC(=O)Nc1ccc(C(=O)CSc2nnc(Cc3ccccc3)o2)cc1", "fluorescence intensity": "16300 (active)"},
      {"smiles": "Cc1cc(NC(=O)Nc2ccc(Cl)cc2)n(-c2ccccc2)n1", "fluorescence intensity": 5820},
      {"smiles": "Brc1ccc(C2=CC(c3ccco3)n3ncnc3N2)cc1", "note": "(configuration not stated)", "fluorescence intensity": 9350},
      {"smiles": "CCOC(=O)C1CCN(c2ncnc3c2oc2ccc(Br)cc23)CC1", "fluorescence intensity": "22700 (active)"},
      {"smiles": "O=C(CCCn1c(SCC(=O)c2ccccc2)nc2ccccc2c1=O)NCC1CCCO1", "note": "(configuration not stated)", "fluorescence intensity": "23800 (active)"},
      {"smiles": "CCCOc1ccccc1C1CC(=O)Nc2cc3c(cc21)OCO3", "note": "(configuration not stated)", "fluorescence intensity": 3540},
      {"smiles": "CC(C)Nc1ncnc2c1ncn2[C@H]1CN(Cc2ccncc2)C[C@@H](CO)O1", "fluorescence intensity": 2910},
      {"smiles": "CSc1ccc(CCNC(=O)CS(=O)(=O)Cc2nc(-c3ccccc3F)oc2C)cc1", "fluorescence intensity": 5680},
      {"smiles": "CCOC(=O)c1ccc(COC(=O)CCc2nc(-c3ccccc3)c(-c3ccccc3)o2)cc1", "fluorescence intensity": "16400 (active)"},
      {"smiles": "Nc1c(-c2ccc(F)cc2)cnc2ncnn12", "fluorescence intensity": 6020}
    ]}
  ]
}
